This note sets out measurements from the supplement of paper PMC6555819.

What all share (test): PBM binding z-score (relative to random genomic background probes); higher = stronger binding; sequences stand for … in GC…GCGATTGACAGCGTAGAATGAAGG
Test [1] deals with FXR:RXRa (NR concentration 270 nM, RXRa partner concentration 90 nM). The method in brief:
(§1)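 Ligand-free nuclear receptor dimers were applied to custom Agilent 4×180K protein-binding microarrays whose double-stranded probes carried direct-repeat seeds, single-nucleotide variants, half-site ablations and random human genomic background sequences in 34-nt variable regions. Incubation lasted 1 h. Binding z-scores were computed against the random background probes from regression-normalized fluorescence.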

Test [2] relates to LXRa:RXRa (NR concentration 270 nM, RXRa partner concentration 90 nM). The method in brief:
as §1

Test [3] concerns LXRa homodimer (NR concentration 270 nM). A digest of the protocol:
as §1

Test [4] has as its system LXRb:RXRa (NR concentration 270 nM, RXRa partner concentration 90 nM). A digest of the protocol:
as §1

For test [5], the system named is LXRb homodimer (NR concentration 270 nM). A digest of the protocol: as §1
For test [6], the system named is PPARa:RXRa (NR concentration 270 nM, RXRa partner concentration 90 nM). The method in brief: as §1
For test [7], the system named is PPARg:RXRa (NR concentration 180 nM, RXRa partner concentration 90 nM). The method in brief: as §1
Test [8] relates to PPARg:RXRa 270nM:90nM, anti-RXR (NR concentration 270 nM, RXRa partner concentration 90 nM). The method in brief: as §1
Test [9] deals with PPARg:RXRa 30nM:10nM, anti-RXR (NR concentration 30 nM, RXRa partner concentration 10 nM). A digest of the protocol:
as §1

Test [10] has as its system PPARg:RXRa 90nM:30nM, anti-RXR (NR concentration 90 nM, RXRa partner concentration 30 nM). A digest of the protocol:
as §1

For test [11], the system named is PPARg:RXRa DBDmut IVT, anti-RXR (DBD mutation: RXRa K156A/R161A, NR concentration 270 nM, RXRa partner concentration 90 nM). A digest of the protocol: as §1
Test [12] deals with PPARg:RXRa IVT, anti-PPARg (NR concentration 270 nM, RXRa partner concentration 90 nM). The method in brief:
as §1

For test [13], the system named is PPARg DBDmut:RXRa IVT, anti-PPARg (DBD mutation: PPARg1 K132A/R137A, NR concentration 270 nM, RXRa partner concentration 90 nM). A digest of the protocol: as §1
The subject of test [14] is PPARg DBDmut IVT, anti-PPARg (DBD mutation: PPARg1 K132A/R137A, NR concentration 270 nM). A digest of the protocol:
as §1

Test [15] deals with PPARg homodimer (NR concentration 180 nM). A digest of the protocol: as §1
The test system of test [16] is PXR:RXRa (NR concentration 270 nM, RXRa partner concentration 90 nM). A digest of the protocol:
as §1

In test [17] the test system is PXR homodimer (NR concentration 270 nM). The method in brief:
as §1

The subject of test [18] is RARa:RXR (NR concentration 270 nM, RXRa partner concentration 90 nM). The method in brief: as §1
In test [19] the test system is RARa homodimer (NR concentration 270 nM). A digest of the protocol: as §1
In test [20] the test system is RARb:RXRa (NR concentration 270 nM, RXRa partner concentration 90 nM). The method in brief: as §1

In the case of TCTTGTAGACCAAGCAGGTTAAGAAAGCCTGAGT, the PBM binding z-score was 0.286 in test [1]; 0.184 in test [2]; -0.371 in test [3]; -0.086 in test [4]; -0.534 in test [5]; 0.881 in test [6]. Besides, the PBM binding z-score in test [7] is -0.307; in test [8] it was 1.12; in test [9], 2.54; in [10], 1.77; in [11] it was 1.69; in [12], 0.677. Also, the PBM binding z-score in [13] was -0.0357; in [14], -0.21; in test [15], -0.226; in test [16] it was 0.504; in test [17], 0.118; in [18], 0.56. Moreover, the PBM binding z-score in [19] was -0.3; in test [20] it was 0.219.
For the sequence AGTCAAAATTCATCTAGGTAACGTAAGATATGCT, the PBM binding z-score in [1] was -0.194; in test [2], -0.373; in test [3], -0.0496; in test [4], -0.0959; in test [5] it was -0.222; in test [6], 0.0588. The PBM binding z-score in test [7] stood at 1.19; in test [8], 0.183; in test [9], 0.359; in [10], 0.0171; in test [11] it was 0.746; in test [12] it was 2.03. Also, the PBM binding z-score in test [13] was 1.05; in test [14], 0.853; in test [15], 0.212; in test [16], -0.186; in test [17], 0.107; in test [18], 0.122. In addition, the PBM binding z-score amounted to 0.616 in [19] and 0.168 in test [20].
Turning to ATATGTAGGTTACATCCGCGTCATTCAGGCTATG, the PBM binding z-score in test [1] stood at 0.387; in test [2] it was 1.31; in test [3] it was 0.198; in [4], 0.733; in test [5] it was 0.789; in [6], 3.15. Also, the PBM binding z-score in test [7] is 4.94; in test [8] it was 3.92; in test [9] it was 1.86; in test [10], 3.52; in [11], 7.33; in test [12] it was 7.28. Further, the PBM binding z-score is 2.01 in test [13]; 1.99 in [14]; 0.907 in [15]; 0.229 in [16]; 0.0394 in [17]; 0.412 in [18]. For the same sequence, the values for the PBM binding z-score in test [19] and in [20] were 0.447 and 0.941, respectively.
Consider TAACCTAGGTCATGGGCCAGTATACCACGCGAAC, for which the PBM binding z-score in test [1] was found to be 5.24; in test [2], 4.78; in test [3] it was 1.74; in [4], 3.44; in test [5], 0.868; in test [6] it was 4.78. Also, the PBM binding z-score in [7] amounted to 5.73; in [8], 5.21; in [9], 2.54; in test [10], 4.41; in test [11] it was 4.06; in [12] it was 5.09. Also, the PBM binding z-score in [13] was 1.44; in test [14], 0.97; in test [15] it was 2.68; in test [16], 2.19; in [17] it was 0.195; in [18] it was 3.44. In addition, the PBM binding z-score in test [19] was found to be 1.11; in test [20] it was 4.08.
In the case of ACTATTAGTTGACTTAAGGCAACCGATACGACGC, the PBM binding z-score in test [1] was found to be 0.413; in test [2], 0.299; in test [3], 0.175; in [4] it was 0.537; in [5], 1.03; in [6], 0.139. Also, the PBM binding z-score came out at 0.967 in test [7]; 0.607 in [8]; 0.511 in [9]; 0.394 in test [10]; 0.219 in test [11]; 0.392 in test [12]. The PBM binding z-score was 0.915 in test [13]; 1.11 in test [14]; 0.0202 in test [15]; 0.21 in test [16]; -0.0343 in [17]; 1.43 in [18]. In addition, the PBM binding z-score worked out at 0.466 in [19] and 0.296 in test [20].
As for CGTCCAAGGTCAGAGTGGTCAGTGAATGCCGAGT, the PBM binding z-score in [1] is 4.91; in test [2] it was 3.23; in test [3] it was 0.338; in test [4], 2.49; in test [5] it was -0.0536; in test [6], 3.83. The PBM binding z-score in test [7] was determined as 1.79; in test [8] it was 2.5; in test [9], 0.0236; in test [10], 1.35; in test [11], 2.5; in [12] it was 2.37. Further, the PBM binding z-score in test [13] was -0.175; in test [14], -0.939; in [15], 2.59; in test [16], 2.78; in test [17], 1.03; in [18], 3.16. For the same sequence, the PBM binding z-score in test [19] was determined as 0.908; in [20], 4.8.
With TCAGAGAGGTGAAGGTAACTCAGGTACGCAGTCG, the PBM binding z-score was 1.22 in [1]; 2.12 in [2]; -0.198 in test [3]; 0.909 in test [4]; -0.432 in test [5]; 2.27 in test [6]. Moreover, the PBM binding z-score in [7] was found to be 1.23; in test [8], 2.64; in [9], 3.84; in test [10], 3.09; in [11], 3.17; in test [12], 2.38. The PBM binding z-score in [13] is 0.0231; in [14], -0.235; in test [15] it was 0.67; in test [16], 0.893; in test [17], -0.409; in test [18] it was 1.49. Moreover, the values for the PBM binding z-score in [19] and in [20] were -0.115 and 2.07, respectively.
